HEK293 tox = Cytotoxic Profiling in HEK 293 Cell Line of Diverse Libraries Using Quantitative High-Throughput Screening | HEK 293 viability, ATP luminescence (CellTiter-Glo), 48-72 h | Potency, µM (highest dose often 115 µM), for the others: top-dose activity change, negative = cytotoxicity, usual class: inhibitors | 6.6% of 94,000 active; also: nearly all actives have a fitted effect of over 60% in size
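Viability of HEK 293 cells, plated at 250 cells/well, was judged by cellular ATP after compound treatment for 48 or 72 hr. Luminescence was imaged 10 min after CellTiter-Glo addition at room temperature.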
hNpr1 antagonist = Natriuretic polypeptide receptor (hNpr1) antagonism - Primary qHTS. Atrial natriuretic peptide receptor 1 (Homo sapiens), P16066. HEK293 hNpr1 GloSensor cGMP, ANP-stimulated luminescence. Potency, µM (highest dose often 46.3 µM), for inactives: at the top dose activity change, negative = inhibition, hits mostly inhibitors. 1.6% of 76,000 active. AID 1347048, 2019; calls by dose curve; also: nearly all actives have a fitted effect of over 60% in size
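HEK293 cells stably expressing human Npr1 and cGMP GloSensor pGS-40F, loaded 2 h with 2% GloSensor reagent, given compound 30 min at room temperature. Luminescence read before and 20 min after 0.1 nM hNppA.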
Luciferase inh = Firefly luciferase inhibition profiling of diverse chemical library using quantitative high-throughput screening; Luciferin 4-monooxygenase (Photinus pyralis), P08659; purified P. pyralis luciferase, luminescence, biochemical; Potency, µM (doses to about 115 µM), actives largely listed as inhibitors; 2.5% of 76,000 active; also: nearly all actives have a fitted effect of over 65% in size
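Purified P. pyralis luciferase (10nM final) in 50mM Tris acetate pH 7.5, 10mM Mg acetate, 0.01% Tween-20, 0.05% BSA with 10uM D-luciferin and 10uM ATP. Compounds titrated qHTS. Luminescence imaged on CCD.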
NIH3T3 tox = Cytotoxic Profiling in NIH 3T3 Cell Line of Diverse Libraries Using Quantitative High-Throughput Screening. NIH 3T3 viability, CellTiter-Glo ATP luminescence, 48-72 h. Potency, µM (highest dose often 96.7 µM), for inactives: at the top dose activity change, negative = cytotoxicity, actives largely listed as inhibitors. AID 1345082, 2018. 4.3% of 94,000 active; also: nearly all actives have a fitted effect of over 55% in size
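ATP-dependent luminescence (CellTiter-Glo) served as the viability signal for NIH 3T3 cells treated with compound for 48 or 72 hr at 37 °C.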
GPT2 inhibitor = Primary qHTS assay for inhibitors of Glutamate pyruvate transaminase 2 (GPT2); AID 1671188, 2021; Alanine aminotransferase 2 (Homo sapiens), Q8TD30; 0.25% of 100,000 active; Recombinant GPT2, coupled pyruvate oxidase/HRP Amplex Red fluorescence; Potency, µM (top dose mostly 57.7 µM), for the others: at the highest dose activity change, negative = inhibition, actives largely listed as inhibitors; also: nearly all actives have a fitted effect of over 60% in size
Target sequence (Q8TD30 whole entry, looked up): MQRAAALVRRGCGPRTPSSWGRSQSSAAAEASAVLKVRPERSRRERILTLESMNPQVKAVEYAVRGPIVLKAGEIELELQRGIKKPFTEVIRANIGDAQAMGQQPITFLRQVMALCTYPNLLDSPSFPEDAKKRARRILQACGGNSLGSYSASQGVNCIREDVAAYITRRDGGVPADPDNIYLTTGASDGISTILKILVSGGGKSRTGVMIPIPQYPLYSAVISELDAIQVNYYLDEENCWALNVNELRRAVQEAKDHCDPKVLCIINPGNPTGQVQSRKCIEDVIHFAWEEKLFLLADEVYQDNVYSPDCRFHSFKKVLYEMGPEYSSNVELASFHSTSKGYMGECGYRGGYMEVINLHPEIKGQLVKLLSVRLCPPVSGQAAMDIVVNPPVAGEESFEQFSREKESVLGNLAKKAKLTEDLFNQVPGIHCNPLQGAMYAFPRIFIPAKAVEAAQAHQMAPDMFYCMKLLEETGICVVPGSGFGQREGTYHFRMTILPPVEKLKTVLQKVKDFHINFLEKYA
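Recombinant GPT2 (10ng/uL) with 250uM a-KG and 2mM L-alanine, 30 min at room temperature, in HEPES pH 7.5 buffer. Pyruvate detected by pyruvate oxidase/HRP/Amplex Red fluorescence after 30 min in the dark; AOA (50uM) as positive control.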
* hit, by the source's call; i = inactive; ? = inconclusive; · = no result shown; [ ] = another dose, or the depositor's remark. Compounds with a hit are over-represented: about 10% of the library has one in this group of screens. Unless noted, calls follow the shape of the dose curve; as a rule, active = well fitted curve in the direction sought with a large enough effect; inconclusive = small, poorly fitted or top-dose-only effect, or another doubt; inactive = no such curve, though single readings can be large; an effect the other way counts as inactive or inconclusive. % is scaled to controls: 0 for no effect and ±100 for the full control effect; potency is read from the fitted curve at half-maximal effect.

SMILES | HEK293 tox | hNpr1 antagonist | Luciferase inh | NIH3T3 tox | GPT2 inhibitor
COc1ccc(CC(=O)NC2CCN(c3ccnc4ccnn34)C2)cc1 (configuration not stated) | ? | · | · | ? | i
CCCN1CCN(C(=O)Cn2c(C)ccc(NC(=O)Nc3ccccc3)c2=O)CC1 | -3% | 8% | 35µM* | i | i
COc1ncccc1-c1cnc2[nH]cc(CC(=O)Nc3cccnc3)c2c1 | 89µM* | ? | i | ? | 3%[88.5 µM]
O=C(NC1CCN(C(=O)c2ccc(-c3cccs3)cc2)CC1)C1CC1 | ? | · | · | ? | i
COc1ccc(C(=O)N2CCC(n3cc(-c4nc(-c5ccccc5)no4)nn3)C2)cc1 (configuration not stated) | ? | ? | ? | ? | -1%
COc1ccc(C(=O)N2CCCn3nc(C)c(-c4ccccc4Oc4ccccc4)c32)cn1 | ? | -24%[70.6 µM] | i | ? | 1%[88.5 µM]
CC(C)(C)CN1CCOC[C@H]1c1ncc(-c2ccc(C(F)(F)F)cc2)[nH]1 | 71µM* | ? | i | 79µM* | 2%[88.5 µM]
Cc1c(CN2CCCC(C(=O)Nc3cccc(-c4cc5ccccc5[nH]4)c3)C2)cnn1C (configuration not stated) | 20µM* | -25% | i | 8.9µM* | i
O=C(C1CCCN1C(=O)Nc1ccccc1)N1CCC(c2nc3ccncc3[nH]2)CC1 (configuration not stated) | i | · | · | -6% | i
COc1cccc(CC(=O)N2CCN(C(=O)c3nnn4c3COC(c3ccccc3)C4)CC2)c1 (configuration not stated) | -8% | -14% | i | -2% | i
COc1ccc(-c2cccc(C(=O)N3CCN([S+](=O)([O-])c4cccs4)CC3)c2)nn1 | ? | · | · | -14% | ·
O=C(Nc1cccs1)N1CCNc2cnc(Nc3cccc(C(F)(F)F)c3)nc2C1 | 79µM* | -5%[70.6 µM] | i | 79µM* | i
O=C(NCc1ccc(Cl)cc1)c1ccc2nnc(CC3CC3)n2c1 | ? | · | · | ? | i
COc1ccc(CC(=O)N2CCC(N3C(=O)c4c(c(C)nn4-c4ccccc4)C3C(C)C)C2)cc1 (configuration not stated) | ? | · | · | 40µM* | ·
CN(C)c1ccc(C(=O)NC2CCCN(c3cc(-c4ccc(F)cc4)[nH]n3)C2)cc1 (configuration not stated) | 35µM* | -10% | ? | ? | -16%
Cc1ccc(C(=O)N(CC(C)C)CC2CN(C(=O)c3ccc(Cl)c(Cl)c3)CCO2)cc1 (configuration not stated) | 45µM* | -13% | i | ? | 4%
FC(F)(F)c1ccc(N2C3CCC2CN(Cc2cccc(-c4cccs4)c2)C3)cc1 | -16% | · | · | ? | 1%
COc1ccccc1-c1cc(C(=O)NCc2ccccc2F)nn2cnnc12 | ? | · | · | ? | i
CCN(CC)C(=O)c1cccc2c1CCN2C(=O)Nc1cccc(C)c1 | ? | -15% | i | ? | i
Cc1noc2c(Nc3ccc(C(N)=O)cc3)cc(-c3cccnc3)nc12 | -9%[172 µM] | -8%[70.6 µM] | i | 20µM* | i
CN(Cc1ccccc1)C(=O)c1ccc2c(c1)NC(C)(CNCc1ccccc1)CO2 (configuration not stated) | ? | -7%[70.6 µM] | i | 89µM* | -17%[88.5 µM]
Cc1nc(C)c(C(=O)N2CC(Oc3ccccc3-c3nc(C4CC4)no3)C2)s1 | 89µM* | -2% | i | ? | i
Cc1csc(NC(=O)c2nc3c(o2)CCN(CC2CCCC2)CC3)n1 | ? | -3%[70.6 µM] | 28µM* | ? | 4%[88.5 µM]
Cc1cn2nc(C(=O)NCCCc3ccccc3)cc2c(=O)[nH]1 | -24% | 15% | 14µM* | -25% | i
COc1ccccc1-n1c(=O)c(C(=O)N2CCN(C(=O)Cc3ccccn3)CC2)nc2cccnc21 | 2% | · | · | -7% | -3%
SMILES | HEK293 tox | hNpr1 antagonist | Luciferase inh | NIH3T3 tox | GPT2 inhibitor
COc1ccc(CNC(=O)c2noc(-c3ccc4c(c3)OCO4)n2)cc1 | ? | 3% | 32µM* | ? | i
O=C1NC2(CN(Cc3ccccc3C(F)(F)F)C2)Oc2ccccc21 | 40µM* | -1% | i | ? | 4%
O=C(NCCc1ccccc1F)c1ccc2oc(-c3ccnc(Cl)c3)nc2c1 | -6% | · | · | -22% | i
Cc1ccc2nc(CO[C@H]3CN(Cc4cn(C)c5ccccc45)C[C@H]3F)[nH]c2c1 | 89µM* | ? | i | 79µM* | 1%[88.5 µM]
CCN1CCC2(CCC1=O)CN(Cc1cccc(Cl)c1F)CCN2C (configuration not stated) | -12% | 2% | i | -14% | -24%
CC(=O)N1CCC2(CC1)OC(=O)N(Cc1ccccc1F)C2(C)c1ccccc1 (configuration not stated) | -3%[172 µM] | -2%[70.6 µM] | i | 35µM* | -3%[88.5 µM]
COCCCNc1ccc2nnc(-c3ccc(C)cn3)n2n1 | -8%[172 µM] | -6%[70.6 µM] | i | 89µM* | 1%[88.5 µM]
COc1cccc(-c2nnnn2[C@H]2CO[C@H]3[C@@H]2OC[C@@H]3NC(=O)c2ccc(N(C)C)cc2)c1 | ? | 16µM* | ? | ? | 3%
O=C(C[C@@H]1CCNC[C@@H]1Cc1cc(COc2ccccc2)on1)NC1CCCCC1 | 100µM* | 4%[70.6 µM] | i | 63µM* | i
O=C(NCC1CN(C(=O)NCc2ccc(F)cc2)CC12CCCCC2)C1CC1 (configuration not stated) | -25% | · | · | -47% | i
COc1ccc(-c2cn3cc(C(=O)NC4CC4)nc3s2)cc1 | ? | · | · | ? | i
Cc1nn2c(c1-c1ccccc1Oc1ccccc1)N(C(=O)Cc1ccccc1)CCC2 | 79µM* | ? | i | ? | -11%[88.5 µM]
NC(=O)c1cccc(-c2cc3c(cn2)CN(CCc2ccccc2)CCN3)c1 | ? | -6%[70.6 µM] | ? | 89µM* | -22%[88.5 µM]
